DRD3 antagonist – blocks the human D3 dopamine receptor | max response, negative = inhibition, % | D3R cells, DiscoveRx beta-arrestin luminescence, antagonist mode; active compounds read low | AID 652054 | 360,000 tested, 2.5% active | P35462; in the data active means max response below about -50%; inconclusive means no clear call, values can overlap the other calls; further: on the % scale 0 is the no-effect control and ±100 the full control effect
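Cells expressing the human receptor were seeded at 1500 cells/well, incubated overnight at 37 degrees C in 5% CO2, then exposed to library compounds with dopamine controls for 90 minutes at 37 degrees C before luminescent detection.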
ERG Ets-DNA blk – blocks human ERG Ets domain binding to DNA; P11308; fluorescence polarization, His-ERG Ets domain / labelled DNA; Potency, µM (top dose mostly 76.9 µM), for inactives: top-dose FP activity, negative = inhibition, hits mostly inhibitors; 370,000 tested, 0.028% active; active means well fitted inhibition curve with a large enough effect in the polarisation, with a control signal flat; inconclusive means small, poorly fitted or top-dose-only effect, or effect the other way, or a change in a side signal; inactive means no such curve, though single readings can be large or run the other way; the % refers to the polarisation;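 further: polarization taken with two DNA probes labelled with fluorescein and Texas red; potency means the concentration at half of the fitted maximal effect; % of control where 0% means no effect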
Target sequence (P11308 whole entry, looked up, the tested form may be a part): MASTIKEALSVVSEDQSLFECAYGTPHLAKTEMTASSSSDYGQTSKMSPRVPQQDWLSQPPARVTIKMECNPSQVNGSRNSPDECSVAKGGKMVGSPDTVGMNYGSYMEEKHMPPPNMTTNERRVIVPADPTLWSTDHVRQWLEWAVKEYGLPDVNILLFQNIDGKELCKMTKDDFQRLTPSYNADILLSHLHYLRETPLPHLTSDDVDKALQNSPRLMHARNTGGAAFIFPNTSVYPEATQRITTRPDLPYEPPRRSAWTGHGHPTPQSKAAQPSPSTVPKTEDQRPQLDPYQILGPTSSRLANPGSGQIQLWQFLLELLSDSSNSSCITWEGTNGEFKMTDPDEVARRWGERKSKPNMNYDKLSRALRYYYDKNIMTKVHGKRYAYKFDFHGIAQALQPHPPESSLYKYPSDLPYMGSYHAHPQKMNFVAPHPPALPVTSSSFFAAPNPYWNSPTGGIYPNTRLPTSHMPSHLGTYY
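His-tagged ERG Ets domain (1 uM in the protein solution; 300mM KCl, 50mM Tris-HCl, 1mM EDTA, 1mM DTT, pH 7.5) received compound, then a probe mix of 5 nM fluorescein-DNA and 100nM Texas-615-DNA. Fluorescence polarization was read for both dyes.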
D1 potentiator – human D1 dopamine receptor positive modulation; HEK293 TREx D1 cells, calcium flux, dopamine EC20 potentiation; potentiation, % at 10 µM; 360,000 tested, 0.036% active; AID 504651; in the data active means potentiation above about 30%; further: 0% is about no effect
D1 antagonist – blocks dopamine activation of the human D1 receptor; 360,000 tested, 3.2% active; HEK293 TREx D1 cells, calcium flux, dopamine EC80; active compounds read low; activity change, negative = inhibition, % at 10 µM; AID 504652; P21728; in the data active means activity change below about -30%; further: on the % scale 0 is the no-effect control and ±100 the full control effect
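Tetracycline-induced HEK293 T-REx cells with force-coupled D1 receptor were loaded with a no-wash calcium dye. Compound was added after a 10 s baseline and read kinetically for 180 s; EC80 dopamine was then added and calcium flux followed another 180 s.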
D3 ag – activates the human D3 dopamine receptor. P35462. D3R DiscoveRx beta-arrestin cells, luminescence, 90 min. max activation, %. 410,000 tested, 0.58% active; in the data active means max activation above about 30%; further: 0% is about no effect
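Cells at 1500/well, incubated overnight, then treated with pinned compounds (dopamine as control) for 90 min at 37 degrees C. DiscoveRx reagent added for 30 - 60 minutes at room temperature; luminescence read.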
D1 agonist – activates the human D1 dopamine receptor; activation, % at 2 µM; P21728; 360,000 tested, 1% active; HEK293 T-REx D1 cells, calcium flux, agonist mode; in the data active means activation above about 30%; further: 0% is about no effect
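Inducible HEK293 T-REx D1 cells, force-coupled to calcium signalling, were plated at 4000 cells/well with tetracycline and held overnight at 30 C. After no-wash calcium dye loading, compound-evoked calcium rise over 180 s flagged agonists.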
An asterisk follows results filed as active; ? = inconclusive; · = no result shown. Sampled rows, rich in hits. Any-hit rate of the full collection: about 6.1%.

SMILES	DRD3 antagonist	ERG Ets-DNA blk	D1 potentiator	D1 antagonist	D3 ag	D1 agonist
CCn1c(CNc2ccc(Cl)cc2)nnc1SCc1ccc(C)cc1	-8.9	2.9%	3.0	6.0	-0.1	0.1
O=C(NCC(=O)N1CCN(c2cccc(Cl)c2)CC1)c1ccc(Br)o1	7.9	-5.4%	10.2	2.8	2.3	3.5
O=c1c(/C=N/O)coc2ccc3ccccc3c12	7.2	-3.2%	5.4	12.5	5.5	2.3
Cc1cc(C(=O)CSc2nc(N)cc(N)n2)c(C)n1-c1cccc(C(F)(F)F)c1	33.3	5.9%	2.7	-18.9	3.6	5.6
COc1ccc(F)cc1S(=O)(=O)NCc1ccccc1	-3.9	-1.6%	-4.3	5.7	4.3	3.7
CCOC(=O)[C@H]1[C@H]2COc3cc(OC)ccc3[C@@H]2N2C(=O)c3ccc(C)cc3NC(=O)[C@@]12C	?	-7.4%	-6.2	-26.3	7.2	4.4
Cc1cccc(CS(=O)(=O)c2ncc(Cl)c(C(=O)NCc3ccc4c(c3)OCO4)n2)c1	-97.4*	0.1%	1.9	2.1	-0.6	-1.1
CC1CCN(S(=O)(=O)c2cn(C)c(=O)n(C)c2=O)CC1	0.0	-2.5%	-10.2	-61.3*	1.0	-2.3
Cc1onc(-c2ccccc2)c1C(=O)N/N=C/c1ccccc1OC(C)C	13.2	-3.1%	-4.0	-31.5*	1.9	3.7
COc1ccc(-c2cc(C(F)F)n3ncc(C(=O)Nc4cc(C)on4)c3n2)cc1	-1.5	-7.6%	-2.6	-38.2*	-5.1	11.8
COc1ccc(-c2ccc(=O)n(CC(=O)Nc3ccc(OC)c(OC)c3)n2)cc1	·	3.8%	-1.4	-40.2*	-18.7	4.6
CCC(C(=O)OCC(=O)Nc1ccc(SC(F)F)cc1)c1ccccc1 (stereo not given)	-15.0	-2.7%	-7.8	-35.8*	2.7	10.2
O=C(Nc1c2c(nn1-c1ccc(Cl)cc1)CS(=O)(=O)C2)c1ccc(Br)cc1	·	-0.5%	-2.1	-31.9*	-3.4	12.1
COc1cc2c3nnc(-c4ccc(F)cc4)c-3cn(Cc3ccccc3F)c2cc1OC	39.6	-16.2%	-4.1	-52.9*	7.9	4.5
CCCn1nc2cc(C(=O)NCc3ccc(OC)cc3)ccc2c1OCC	0.0	-8.8%	4.5	-7.4	-3.8	0.8
COc1cccc(OC)c1NC(=O)C1CCCN1C(=O)Nc1cccc(Cl)c1 (stereo not given)	2.9	-2.5%	·	-18.5	0.1	7.5
CC(O)C(NC(=O)OCc1ccccc1)C(=O)NCC(=O)NCC(=O)OCc1ccccc1 (stereo not given)	38.5	·	·	·	4.8	·
CC(C)Cn1c(N)c(C(=O)CSc2nc3ccccc3n2C)c(=O)n(C)c1=O	-53.8*	-4.5%	2.3	-25.6	11.4	5.3
N/C(=N\OC(=O)c1ccc(Cl)c([N+](=O)[O-])c1)c1ccccc1	-65.3*	8.8%	-4.0	-21.2	1.7	6.3
COc1ccc(-c2[nH]ncc2CN2CCC(OCc3ccccc3)CC2)c(F)c1	5.3	5.3%	-4.8	-51.9*	4.6	11.3
COC(=O)COc1ccc2c(c1)O/C(=C\c1ccco1)C2=O	-18.7	-12.8%	6.5	-1.1	1.2	3.2
Cc1cc(C)c(S(=O)(=O)/N=C2\C=C(NS(=O)(=O)c3ccccc3)C(=O)c3ccccc32)c(C)c1	-13.4	41.1%	5.2	-14.3	-6.8	-1.6
Cc1cccc(CSc2nc3c(c(-c4cccs4)c2C#N)CN(C)CC3)c1	1.5	-17.4%	0.7	-37.7*	1.3	10.2
CCOC(=O)C1=C(CN2CC(C)CC(C)C2)NC(=O)NC1c1ccc2c(c1)OCO2 (stereo not given)	0.2	2.8%	-1.9	19.9	-0.5	30.8*
COc1ccc(N2CC(NC(=O)COc3ccccc3F)CC2=O)cc1OC (stereo not given)	·	-5.9%	-0.9	·	-8.8	-2.9
Cc1ccc(C(=O)NC(Cc2ccccc2C(F)(F)F)C(=O)O)cc1 (stereo not given)	?	-8.4%	·	·	40.4*	·
CN1OC[C@@H]2CN(C(=O)CCc3ccccc3)[C@H](c3ccccc3Br)C[C@@H]21	-5.0	·	·	·	1.6	·
NCC(O)COCCC12CC3CC(CC(C3)C1)C2 (stereo not given)	3.4	6.2%	6.9	-5.0	-0.8	8.1
COc1ccccc1C(=O)NNC(=O)c1nn(Cc2ccccc2)c(=O)c2ccccc12	?	3.7%	-4.7	19.5	-14.2	3.2

Screening results (PubChem)
